Structures are written as SMILES. Several values for one entry are separate records, joined by “and”; a condition that tells them apart may be missing. Identical values can stand only once. This is part of a sample that, as a whole, favours compounds with a hit. Of some 83,000 tested, about 20% had one in any assay.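 Percent growth is the endpoint: 0 to 100 indicates growth inhibition (40 means 60% inhibition), 0 means no net growth, and negative values indicate cell death.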 Values without a mark were called inactive. Activity calls are given as the source filed them. How the source made its calls: active means growth percent below 10; inactive means the rest.

The test deals with MDA-MB-468 breast. The test can be described thus: NCI-60 one-dose screen, 48 h (100 = growth as untreated, 0 = no growth, -100 = all killed). Particulars: 10 µM unless noted.
Take `COc1ccc2nc3cc(Cl)ccc3c(Nc3ccc(N(C)C)cc3)c2c1`: the growth is 73.7%.

With `O=C(/C=C/c1ccccn1)c1ccc(OCc2nnc(-c3ccc(Cl)cc3)o2)cc1`, the growth was -37.7% (active).

`COc1ccc(CCc2nc3cc(-c4c(C)noc4C)ccc3n2CCN2CCOCC2)cc1`: the growth was 9.69% (active).

Turning to `CC(=N\N=C(N)N)/C(=N/N=C(N)N)c1ccccc1`, the growth was 39.6%.

In the case of `COC(=O)[C@H](CCCCNC(=O)OCc1ccccc1)NC(=O)[C@@H](NC(=O)Nc1cc(C(F)(F)F)cc(C(F)(F)F)c1)C(C)C`, the growth is -12.9% [100 µM] (active).

As to `COc1ccc(C2CC(c3cc(Cl)c(C)cc3OC)=NN2c2ccc(S(N)(=O)=O)cc2)cc1OC` (stereo unspecified), the growth is 94.6%.

For the compound `COc1ccc(/C(C#N)=C/c2cccc(OC)c2OC)cc1`, the growth is -19.3% (active).

Regarding `Cc1ccc(C2CC(c3cccc(Nc4ccncc4)c3)=NN2c2ccc(Cl)cc2)cc1` (stereo unspecified), the growth was -71% (active).

With `COc1ccc(/C=c2\c(=O)n(-c3ccccc3)c3nn4c(=O)c(=O)[nH]nc4n23)cc1`, the growth was 112%.

Consider `c1ccc(Nc2ccc(Nc3nc(-c4ccccc4)nc4ccccc34)cc2)cc1`, for which the growth is 82.3%.

With `CC(=O)OCCO`, the growth was 98.6%.

As for `CN(C)c1ccc(C(=C2C=CC(=[N+](C)C)C=C2)c2ccc(N(C)C)cc2)cc1`, the growth is -82.4% (active).

As to `Cc1nc2sc(C(=O)Nc3cccc(Cl)c3C)c(N)c2cc1C(C)O` (stereo unspecified), the growth was 25.4%.

On to `CC(C1=C(CN(C(=O)Cc2cn(-c3ccccc3)nc2-c2ccc(Cl)cc2)C(C)C)Cc2ccccc21)c1ccccn1` (stereo unspecified), for which the growth is 43.8%.

For the compound `CCOC(=O)c1cc(C(=O)c2cc(OC)c(OC)c(OC)c2)n2ccc(-c3cc[n+](CC(=O)c4cc(OC)c(OC)c(OC)c4)cc3)cc12`, the growth is 43.2%.

In the case of `N=C(N)c1ccc(-c2ccc(-c3cc(Cl)cc(Cl)c3)s2)nc1`, the growth was 15.7%.

`COC(=O)c1ccc2[nH]c(O)c(C(=Nc3ccc(N(C)C(=O)CN4CCN(C)CC4)cc3)c3ccc(N)cc3)c2c1`: the growth was 62%.

As to `O=C1Nc2ccccc2[C@]12CC(c1ccccc1)=NN2`, the growth is 56.5%.

As to `O=S(=O)(Nc1ccccn1)c1ccc(N=Nc2ccc(O)c3ncccc23)cc1`, the growth was 4.46% (active).

Turning to `CCCCOC1NC(=O)NC(=O)C1(F)C(=O)OCC` (stereo unspecified), the growth is 93.8% and 101%.

Turning to `COc1cc(/C(=C2/O[C@@H]([C@H]3COC(C)(C)O3)[C@H]3OC(C)(C)O[C@@H]23)c2ccc3ccccc3c2)cc(OC)c1OC`, the growth was 51.2%.

Turning to `COc1ccc2c(c1)c(-c1nnc(N)nc1-c1c[nH]c3ccc(F)cc13)cn2C`, the growth was 2.84% (active).

As to `NC(N)=Nc1ccc(S(=O)(=O)O)cc1`, the growth is 114%.

With `CN(C)c1ccc(N=C2C=CC(=O)c3ccccc32)cc1`, the growth is 65.6%.

`Oc1ccc(N=Nc2ccccn2)c(O)c1`: the growth is -2.78% (active).

`O=C(Nc1ccccc1)Nc1ccccc1CNc1nc(Nc2ccc(OCCN3CCCC3)cc2)ncc1Cl`: the growth is 17.7%.

As for `CC(O)c1cnc(/C=C2\SC(=S)N(Cc3ccccc3)C2=O)s1` (stereo unspecified), the growth was 13.8%.

With `COc1cccc2c1C(=O)c1c(O)c3c(c(O)c1C2=O)C[C@@](O)(/C(C)=N/NC(=O)c1cccc([N+](=O)[O-])c1)C[C@@H]3OC1CC(N)C(O)C(C)O1` (stereo partly specified), the growth is -18.9% (active).

On to `O=C1CCC(=O)CC1`, for which the growth is 115%.

On to `CCOC(=O)C1=C(N)Oc2c(sc3c(C)cccc23)C1c1ccc(F)cc1` (stereo unspecified), for which the growth was 6.58% (active).

Regarding `CO[C@H]1/C=C/O[C@@]2(C)Oc3c(C)c(O)c4c(O)c(c(/C=N/N5CCN(C)CC5)c(O)c4c3C2=O)NC(=O)/C(C)=C\C=C\C(C)[C@H](O)[C@@H](C)[C@@H](O)[C@@H](C)[C@@H](OC(C)=O)[C@@H]1C` (stereo partly specified), the growth was 92.2%.

`O=C(NC1CCN(Cc2ccccc2)CC1)c1cc2nc(-c3ccc(Cl)s3)cc(C(F)(F)F)n2n1`: the growth is -66.2% (active).

On to `CC(=[N-])N1CCC[C@@H](Nc2c3ccccc3nc3ccccc23)C1.[Cl][Pt].[NH-]CCC[NH-]`, for which the growth was -10.4% (active).

Regarding `COc1ccc2nc3cc(Cl)ccc3c(NCCCNCCC(C)O)c2c1` (stereo unspecified), the growth is -54% (active).

Turning to `CS(=O)(=O)Nc1cncc(-c2ccc3ncnc(Nc4ccc(F)c(Cl)c4)c3c2)c1`, the growth was -30.3% (active).

Take `C=C[C@@H]1CCC/C=C/[C@@H]2C[C@H](O)C[C@H]2[C@H](O)/C=C/C(=O)O1`: the growth was -46.6% (active).

These data come from PubChem BioAssay (NCI).
